Test results: PubChem BioAssay AID1159580 (chemical genetic matrix, 2015)
“And” between values parts separate entries of the source, which are not always exact repeats. Identical values can stand only once. Hit rate of the full screen: of about 5,500 compounds, about 2,000 (36%) were called active. Inconclusive results (about 18%) are left out. Rule as the data show it: active = normalized growth mostly below about 0.91 (no sharp cut-off); inconclusive = no clear call, values can overlap the other calls; inactive = mostly above about 0.92. The list shows a part of the results.

Assay: chemical genetic growth profiling, strain panel (AID 1159580);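 also: tested at 20 µM; growth read once vehicle control cultures reached saturation at 30 °C; 1 = growth at the plate median or of vehicle wells; lower values mean less growth of the strain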
Details: S. cerevisiae deletion strains, growth OD

Measured: normalized growth

OC[C@H]1O[C@@](CO)(O[C@@H]2O[C@H](CO)[C@@H](O)[C@H](O)[C@H]2O)[C@@H](O[C@@H]2O[C@H](CO)[C@@H](O)[C@H](O)[C@H]2O)[C@@H]1O
inactive: locus YAL013W, strain DEP1, active compounds read low 1.02 | locus YAL021C, strain ccr4, active compounds read low 1.01 | locus YAL026C, strain drs2, active compounds read low 1.02 | locus YAL030W, strain snc1, active compounds read low 1.02 | locus YBL061C, strain skt5, active compounds read low 1.02 | locus YBR009C, strain hhf1, active compounds read low 1.02 | locus YBR021W, strain FUR4, active compounds read low 1.01 | locus YBR023C, strain chs3, active compounds read low 1.02 | locus YBR171W, strain sec66, active compounds read low 1.03 | locus YBR229C, strain ROT2, active compounds read low 1.01 | locus YBR231C, strain swc5, active compounds read low 1.02 | locus YBR279W, strain paf1, active compounds read low 1.02 | locus YCL011C, strain gbp2, active compounds read low 1.02 | locus YCL016C, strain dcc1, active compounds read low 1.02 | locus YCL029C, strain bik1, active compounds read low 1.05 | locus YCL061C, strain MRC1, active compounds read low 1.01 | locus YCL069W, strain vba3, active compounds read low 1.01 | locus YCR088W, strain abp1, active compounds read low 1.01 | locus YDL005C, strain med2, active compounds read low 1.02 | locus YDL035C, strain GPR1, active compounds read low 1.04 | locus YDL040C, strain nat1, active compounds read low 1.01 | locus YDL074C, strain BRE1, active compounds read low 1.09 | locus YDL101C, strain DUN1, active compounds read low 1.02 | locus YDL134C, strain PPH21, active compounds read low 1.05 | locus YDL185W, strain tfp1, active compounds read low 1.01 | locus YDL192W, strain arf1, active compounds read low 1.04 | locus YDR001C, strain nth1, active compounds read low 1.02 | locus YDR069C, strain doa4, active compounds read low 1.04 | locus YDR101C, strain arx1, active compounds read low 1.01 | locus YDR137W, strain rgp1, active compounds read low 1.02 | locus YDR159W, strain sac3, active compounds read low 1.02 | locus YDR162C, strain NBP2, active compounds read low 1.07 | locus YDR195W, strain ref2 1.01 | locus YDR297W, strain sur2, active compounds read low 1.02 | locus YDR318W, strain mcm21, active compounds read low 1.06 | locus YDR334W, strain swr1, active compounds read low 1.02 | locus YDR335W, strain msn5, active compounds read low 1.02 | locus YDR388W, active compounds read low 1.01 | locus YDR392W, strain spt3, active compounds read low 0.969 | locus YDR502C, strain sam2, active compounds read low 1.05 | locus YEL003W, strain gim4, active compounds read low 1.03 | locus YEL037C, strain rad23, active compounds read low 1.02 | locus YEL061C, strain CIN8 (second series), active compounds read low 1.02 | locus YEL061C, strain CIN8, active compounds read low 1.01 | locus YER015W, strain faa2, active compounds read low 1.02 | locus YER016W, strain bim1, active compounds read low 1.02 | locus YER110C, active compounds read low 1.01 | locus YER111C, strain swi4, active compounds read low 1.02 | locus YER155C, strain BEM2 (second series), active compounds read low 1.03 | locus YER155C, strain BEM2, active compounds read low 1.02 | locus YER167W, strain BCK2, active compounds read low 1.01 | locus YFR010W, strain ubp6, active compounds read low 1.02 | locus YGL078C, strain dbp3, active compounds read low 1.04 | locus YGL086W, strain mad1, active compounds read low 1.03 | locus YGL167C, strain pmr1, active compounds read low 1.02 | locus YGL173C, strain kem1, active compounds read low 1.03 | locus YGL227W, strain vid30, active compounds read low 1.02 | locus YGL240W, strain doc1, active compounds read low 1.02 | locus YGL248W, strain PDE1, active compounds read low 1.05 | locus YGL253W, strain hxk2, active compounds read low 1.02 | locus YGR078C, strain PAC10, active compounds read low 1.04 | locus YGR135W, strain pre9, active compounds read low 1.04 | locus YGR252W, strain gcn5, active compounds read low 1.09 | locus YHR013C, strain ard1, active compounds read low 1.03 | locus YHR027C, strain rpn1, active compounds read low 1.02 | locus YHR030C, strain SLT2, active compounds read low 1.01 | locus YHR079C, strain IRE1 (second series), active compounds read low 1.01 | locus YHR079C, strain IRE1, active compounds read low 1.02 | locus YHR094C, strain hxt1, active compounds read low 1 | locus YHR129C, strain ARP1, active compounds read low 1.02 | locus YHR142W, strain chs7, active compounds read low 1.01 | locus YHR200W, strain rpn10, active compounds read low 1.03 | locus YIL066C, strain RNR3, active compounds read low 1.03 | locus YIL073C, strain SPO22, active compounds read low 1.05 | locus YIL125W, strain kgd1, active compounds read low 1.02 | locus YIR030C, strain dcg1, active compounds read low 1.01 | locus YJL092W, strain hpr5, active compounds read low 1.02 | locus YJL095W, strain BCK1 (second series), active compounds read low 1.02 | locus YJL095W, strain BCK1, active compounds read low 1.08 and 1 | locus YJL115W, strain asf1, active compounds read low 1.02 | locus YJL129C, strain trk1, active compounds read low 1.01 | locus YJL134W, strain LCB3, active compounds read low 1.01 | locus YJL154C, strain vps35, active compounds read low 1.01 | locus YJL164C, strain tpk1, active compounds read low 1 | locus YJL166W, strain qcr8, active compounds read low 1.02 | locus YJL168C, strain set2, active compounds read low 1.02 | locus YJL187C, strain SWE1 (second series), active compounds read low 1.05 | locus YJL187C, strain SWE1, active compounds read low 1.02
